Screening data as filed in PubChem.
HT1080 IDH1KD tx = qHTS for induction of synthetic lethality in tumor cells producing 2HG: qHTS for the HT-1080-IDH1KD cell line; HT-1080 IDH1 knockdown viability, ATP luminescence, 48 h; Potency, µM (highest dose often 46.1 µM), inactives show at the highest dose activity, negative = toxicity, usual class: cytotoxic; hit rate 2% among 360,000; AID 686971, 2013;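 also: potency is read from the fitted curve at half-maximal effect; 0% = DMSO wells and -100% = cell-free medium wells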
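Cytotoxicity counter-line: IDH1KD HT-1080, 48 h, CellTiter-Glo. Curves classed by r2, magnitude and activity.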
IL1B secr inh = qHTS for Inhibitors of Inflammasome Signaling: IL-1-beta AlphaLISA Primary Screen. THP-1 LPS/ATP IL-1B secretion, AlphaLISA, 16 h; active compounds read low. activity change, % at 57.5 µM. hit rate 4.7% among 360,000. AID 743279, 2014; in the data active = activity change below about -50%; inconclusive = mostly about -30% to -49%
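Secreted IL-1B measured by AlphaLISA bead assay after 16 h compound exposure of THP-1 cells; compounds (final up to 57.5 uM) added 1 h before LPS (250 ng/mL) and ATP (1.25 mM) stimulation; lower signal means less secretion.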
DT40 TDP1 no CPT = qHTS for Inhibitors of human tyrosyl-DNA phosphodiesterase 1 (TDP1): qHTS in cells in absence of CPT; Potency, µM (series often up to 46.2 µM), without a hit: at the highest dose activity change, negative = growth inhibition, actives largely listed as inhibitors; hit rate 15% among 420,000; DT40 Tdp1-/- hTDP1 cells, no CPT, ATP luminescence, 48 h; also: potency is read from the fitted curve at half-maximal effect; nearly all actives have a fitted effect of over 55% in size
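Readout: luminescence from CellTiter-Glo after 30 min in the dark at RT. Cells: DT40 Tdp1-/- with stable hTDP1, 400/well. Exposure: compounds alone, ≥48 hr, 37 °C.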
HT1080NT lethal = qHTS for induction of synthetic lethality in tumor cells producing 2HG: qHTS for the HT-1080-NT fibrosarcoma cell line; HT-1080-NT fibrosarcoma viability, CellTiter-Glo ATP luminescence, 48 h; Potency, µM (doses to about 46.1 µM), for inactives: top-dose activity, negative = less viability, actives largely listed as cytotoxic; hit rate 1.6% among 360,000; AID 686970, 2013;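 also: NT is the 2HG producing partner of a matched IDH1 knockdown line; potency is read from the fitted curve at half-maximal effect; 0% = DMSO-treated cells and -100% = media-only wells without cells; nearly all actives have a fitted effect of over 55% in size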
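Toxicity toward the 2HG-producing NT line was scored as %Activity, normalised to DMSO and no-cell wells, from CellTiter-Glo luminescence after 48 hours' treatment.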
TDP1 cell CPT = qHTS for Inhibitors of human tyrosyl-DNA phosphodiesterase 1 (TDP1): qHTS in cells in presence of CPT. Potency, µM (top dose mostly 46.2 µM), inactives show at the highest dose activity change, negative = growth inhibition, usual class: inhibitors. hit rate 12% among 420,000. chicken DT40 Tdp1-/-;hTDP1 cells + 20 nM CPT, ATP luminescence, 48 h; also: potency is read from the fitted curve at half-maximal effect; nearly all actives have a fitted effect of over 55% in size
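Chicken DT40 Tdp1-/- cells complemented with human TDP1, 400 cells/well, exposed to compounds plus 20 nM camptothecin for at least 48 h at 37 C; viability read as ATP content by CellTiter-Glo luminescence.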
The depositor's hits bear a star; ? = inconclusive; · = no result shown. Hits are enriched below; roughly 19% of the tested compounds scored in any of these assays. Unless noted, calls follow the shape of the dose curve; as a rule, active = well fitted curve in the direction sought with a large enough effect; inconclusive = small, poorly fitted or top-dose-only effect, or another doubt; inactive = no such curve, though single readings can be large; an effect the other way counts as inactive or inconclusive. Unless noted, % is scaled to controls: 0 for no effect and ±100 for the full control effect.

SMILES	HT1080 IDH1KD tx	IL1B secr inh	DT40 TDP1 no CPT	HT1080NT lethal	TDP1 cell CPT
O=C(CN1C(=O)NC2(CCCCCCC2)C1=O)Nc1c(Cl)cccc1Cl	3%	0	-21%	-7%	-1%
CC(C)(C)c1ccc(C(=O)N2CCN(Cc3cc(=O)n4nc(-c5ccccc5F)sc4n3)CC2)cc1	·	·	-1%	·	4%
O=C(CSc1ncn[nH]1)Nc1c(Br)cc([N+](=O)[O-])cc1Br	13%	2	-1%	0%	0%
C[C@H](CO)N1C[C@H](C)[C@H](CN(C)C(=O)NC2CCCCC2)Oc2cc(-c3cccnc3)ccc2S1(=O)=O	4%	2	?	10%	?
O=C(COC(=O)C1CC1)Nc1ccc(Cl)cc1Cl	1%	-2	1%	0%	-3%
COc1ccc(C(=O)NC2CCCc3ccccc32)c(OC)c1OC (stereo unspecified)	?	13	21µM*	?	18µM*
CC(=O)Nc1ccc(S(=O)(=O)N2CCN(S(=O)(=O)c3ccc(NC(C)=O)cc3)CC2)cc1	20%	1	-3%	6%	-2%
CCOC(=O)C1(Cc2ccccc2C(F)(F)F)CCN(C2CCN(C(C)C)CC2)CC1	15µM*	13	23µM*	?	23µM*
BrC(=C\c1ccccc1)/C=N/N1CCN(c2ccccn2)CC1	-27%	-85*	2.6µM*	-3%	0.33µM*
CCC(CO)NCc1ccc(-c2ccccc2)cc1 (stereo unspecified)	-23%	0	?	-10%	?
CC1CC(C)CN(C(=O)C(NS(=O)(=O)c2ccc(Br)s2)c2ccccc2)C1 (stereo unspecified)	?	2	15µM*	-26%	18µM*
Cn1c(-c2ccc(C=O)s2)nc2c3ccccc3c3ccccc3c21	-10%	21	?	-4%	?
CCn1ccnc1CN1CCCC(C(=O)c2ccc3cc(OC)ccc3c2)C1 (stereo unspecified)	?	-96*	4.6µM*	?	2.9µM*
Cc1csc(NC(=O)C2CCCN(S(=O)(=O)c3ccc(Br)s3)C2)n1 (stereo unspecified)	-15%	-14	18µM*	-14%	16µM*
CC(=O)Nc1ccc(NC(=O)CSc2nc(=O)n(Cc3cccnc3)c3c2CCC3)cc1	16%	0	-4%	1%	0%
O=[N+]([O-])c1cccc(COc2cccc(CN3CCOCC3)c2)c1	-7%	0	-24%	-7%	-10%
CC(Nc1ccc2c(c1)OCCO2)C(=O)N1CCc2ccccc21 (stereo unspecified)	9%	-7	-20%	5%	-20%
Cc1ccnc(NC(=O)c2ccc(OCC3CCCO3)cc2)c1 (stereo unspecified)	?	-17	?	?	?
CC1CCC2(CC1)NC(=S)N(c1ccccc1)N2 (stereo unspecified)	18µM*	-4	8%	?	-7%
Cc1ccc(CCNC(=O)c2cccc(NC3=NC4CS(=O)(=O)CC4S3)c2)cc1 (stereo unspecified)	9%	5	15%	-8%	14%
CCCC(C)NC(=O)c1ccc(C2SCC(=O)N2Cc2ccco2)cc1 (stereo unspecified)	2%	?	?	5%	-18%
Cc1cccc(C)c1Nc1c(-c2ccccc2Cl)nc2cnccn12	·	·	21µM*	·	?
Nc1nc(N2CCN(C/C=C/c3ccccc3)CC2)nc2ccccc12	?	-4	?	?	21µM*
O=C(c1cc(C(F)(F)F)cc(C(F)(F)F)c1)N1CCC2(CC1)CN(c1ccccn1)C2	·	·	5.2µM*	·	4.6µM*
Cc1ccc(C)c(N(C)C(=O)COc2cc(=O)n(C)c3ccccc23)c1	3%	0	?	-2%	?
SMILES	HT1080 IDH1KD tx	IL1B secr inh	DT40 TDP1 no CPT	HT1080NT lethal	TDP1 cell CPT
COc1ccc(NS(=O)(=O)c2cccc(C(=O)N/N=C/c3cn(-c4ccccc4)nc3-c3ccccc3)c2)cc1	?	?	?	?	16µM*
CC(=O)N1CCN(S(=O)(=O)c2cccc(C(=O)OCc3ccc(C(C)(C)C)cc3)c2)CC1	-20%	15	8.2µM*	-25%	7.3µM*
CCCC(c1nnnn1C(C)(C)CC)N1CCN(C(=O)c2ccco2)CC1 (stereo unspecified)	7%	-8	-4%	15%	1%
COc1ccccc1NC(=O)C(C)OC(=O)/C=C/c1ccc2ccccc2n1 (stereo unspecified)	-3%	7	?	1%	29µM*
CNC(=O)c1cc2ncc(C(F)(F)F)cc2s1	14%	-2	-3%	?	-11%
CCN1C[C@@H]2[C@@H]3C(=O)N(C)C(=O)[C@@H]3[C@](CC)(C1=O)N2C(=O)c1ccc(F)cc1	9%	0	2%	5%	2%
CC(C)(C)C(=O)NCCc1nc2ccccc2n1CCCCOc1ccccc1	·	·	16µM*	·	?
COCOc1cccc(CN2CCC(C)(Oc3cccc(OC)c3)C2)c1 (stereo unspecified)	5%	-24	?	-14%	18µM*
CC1(C)C(=O)OC(c2ccc([N+](=O)[O-])cc2)C(C)(C)C1=O (stereo unspecified)	1%	27	9%	10%	?
Cc1cccc(CC(=O)N2CCOCC2)c1	0%	-9	6%	-2%	-2%
Cc1ccc(NC(=O)CN(C)Cc2c(O)ccc3ccccc23)cc1	-1%	-101*	?	-9%	-7%
COc1ccc(N(CC(=O)NC2CCCC2)C(=O)c2ccc(N3CCCCC3)nc2)cc1	16%	33	-8%	0%	2%
C[C@H](CO)N1C[C@H](C)[C@@H](CN(C)S(=O)(=O)c2ccccc2)Oc2ccc(NC(=O)Nc3ccc(C(F)(F)F)cc3)cc2C1=O	?	0	?	?	21µM*
CCc1nnc(NC(=O)CCC(=O)Nc2ccc(C)cc2)s1	0%	-5	3%	-4%	1%
CC(C)OCCCNC(=O)CCCn1c(SCC(=O)c2ccc(F)cc2)nc2c(sc3ccccc32)c1=O	·	·	-2%	·	-7%
CCN(CC)S(=O)(=O)c1ccc(C(=O)Nc2ccc(Cc3ccncc3)cc2)cc1	-15%	-83*	15µM*	1%	16µM*
Cc1cccc(NC(=O)c2ccc([N+](=O)[O-])s2)c1C	-17%	-15	21µM*	-10%	15µM*
